Source: PubChem BioAssay (Tox21)
Results filed as inconclusive are left out. A call without a number means that no potency is given here. Unmarked numbers belong to inactive results. Activity calls are given as the source filed them. Calls follow the shape of the dose curve; as a rule, active = well fitted activation curve with a large enough effect in the repeat runs; inconclusive = weak or mixed curves; inactive = flat fitted curve, though single readings scatter.
Potency is read from the fitted curve at half-maximal effect.

Experiment: A CellTox Green Cytotoxicity Assay to monitor cytotoxicity in HepG2 cells - 16 hour (AID 1224876); also: nearly all actives have a fitted effect of over 45% in size
Conditions: CellTox Green fluorescence; series mostly up to 76.8 µM
Outline: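 Cytotoxicity was tracked as dead-cell DNA fluorescence in HepG2 cells treated with test compounds at 37 C; each time-point value comes from one kinetic series spanning 0, 8, 16, 24, 32 and 40 h.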
In the case of `CC(COCCO)OCCO` (stereo not drawn), the Potency is reported as “inactive”. In the case of `CCC(C)(C)CC`, the Potency is reported as “inactive”. With `CCN(CC)CCNc1ccc(CNC=O)c2sc3ccc(OC)cc3c(=O)c12` the Potency was “inactive”. In the case of `CC[N+](C)(CC)CCOC(=O)C(O)(c1ccccc1)C1CCCCC1` (stereo not drawn), the Potency is reported as “inactive”. With `C=C(C)C(=O)OCC` the Potency was “inactive”. With `C[N+]1(CC2COC(c3ccccc3)(C3CCCCC3)O2)CCCCC1` (stereo not drawn) the Potency was “inactive”. With `NCCCN1CCOCC1` the Potency was “inactive”. In the case of `CC(=O)[O][Al]`, the Potency is reported as “inactive”. For `NC(=O)C(c1ccccc1)(c1ccccc1)[C@@H]1CCN(CCc2ccc3c(c2)CCO3)C1`, the Potency was 23.9 µM (active). With `CC(=O)[O][Al][O]C(C)=O` the Potency was “inactive”. In the case of `CCCCOC(=O)CCCCCCCC(=O)OCCCC`, the Potency is reported as “inactive”. In the case of `CCCCC(CC)COC(=O)CCCCCCCCC(=O)OCC(CC)CCCC` (stereo not drawn), the Potency is reported as “inactive”. For `O=C(OCCCCCCOC(=O)c1ccccc1)c1ccccc1`, the Potency was “inactive”. In the case of `C[Si](C)(CCCN)O[Si](C)(C)CCCN`, the Potency is reported as “inactive”. For `Nc1cccc([N+](=O)[O-])c1`, the Potency was “inactive”. With `NS(=O)(=O)c1ccc(N2CCCCS2(=O)=O)cc1` the Potency was “inactive”. With `Cc1ncc(CO)c(C=O)c1O` the Potency was “inactive”. In the case of `OC[C@H]1O[C@@H](OCCc2ccc(O)cc2)[C@H](O)[C@@H](O)[C@@H]1O`, the Potency is reported as “inactive”. With `O=C(O)c1nc(Cl)c(Cl)c(Cl)c1Cl` the Potency was “inactive”. In the case of `CC(C)OC(=O)C(C)N(C(=O)c1ccccc1)c1ccc(F)c(Cl)c1` (stereo not drawn), the Potency is reported as “inactive”. With `C[C@@H](c1ncncc1F)C(O)(Cn1cncn1)c1ccc(F)cc1F` (stereo partly drawn) the Potency was “inactive”. In the case of `CC(C)(O)c1ccc(CNC(=O)c2cccnc2Oc2ccc(F)cc2)cc1`, the Potency is reported as “inactive”. For `CC(CSC(=O)c1ccccc1)C(=O)N1C[C@@H](Sc2ccccc2)C[C@H]1C(=O)O` (stereo partly drawn), the cytotoxicity increase was -2.05% [at 15.8 µM].
